Test results published in PubChem BioAssay (NCATS).
Records with an inconclusive call do not appear. A call without a number means that no potency is given here. The source made the active and inactive calls. Calls follow the shape of the dose curve; as a rule, active = well fitted inhibition curve with a large enough effect; inconclusive = small, poorly fitted or top-dose-only effect; inactive = flat fitted curve, though single readings scatter.

assay: qHTS for Inhibitors of Plasmodium falciparum (7G8) proliferation (AID 504316); also: nearly all actives have a fitted effect of over 65% in size; conditions: P. falciparum 7G8 in erythrocytes, SYBR Green DNA, 72 h; series mostly up to 6.7 µM
Procedure, shortened: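 Parasite growth measured as SYBR Green DNA fluorescence (ex 485, em 535 nm) after overnight lysis following 72 h culture at 37 °C, 0.3% parasitemia, 2.5% hematocrit. Values normalized against DMSO and 0.29 uM artemisinin controls, with plate-stack correction.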
Potency is read from the fitted curve at half-maximal effect.

Compound	Potency
C=CCNC(=O)N1C2=NC(C(=O)OC)=C(C(=O)OC)[C@@H]3N(Cc4ccccc4)c4ccccc4[C@]23C[C@H]1C(=O)OC	1510 nM (active)
COC(=O)CCC(=O)OC1(C)C(=O)C=C2C=C(C3CC3)N(C(CO)CO)C=C2C1=O (stereo unspecified)	inactive
COCC(=O)N1CCc2nc(COc3ccccc3)c3c(c2C1)CO[C@@H](C)C3	inactive
COC(=O)C1=C(C(=O)OC)[C@@H]2N(Cc3ccccc3)c3ccccc3[C@@]23C[C@@H](C(=O)OC)N(S(=O)(=O)c2ccc(C#N)cc2)C3=N1	1900 nM (active)
C=CCOC(=O)C(C(C)=O)[C@@H](NC(=O)OC)c1cccc(C(F)(F)F)c1 (stereo partly specified)	inactive
COC(=O)C1=C(C(=O)OC)[C@@H]2N(Cc3ccccc3)c3ccccc3[C@@]23C[C@@H](C(=O)OC)N(S(=O)(=O)c2ccc(C)cc2)C3=N1	1690 nM (active)
COC(=O)N1C2CC(=O)O[C@@H]3c4cc5c(cc4[C@]1(C)[C@@]3(Br)c1ccccc12)OCO5	1690 nM (active)
COC(=O)C1=C(C(=O)OC)[C@@H]2N(Cc3ccccc3)c3ccccc3[C@@]23C[C@@H](C(=O)OC)N(S(=O)(=O)c2ccc(Br)cc2)C3=N1	1510 nM (active)
COC(=O)CCCC1=CC2=C(c3ccccc3)C(=O)C(C)(OC(=O)C3CCCC3)C(=O)C2=CN1CC(C)C (stereo unspecified)	inactive
CCOC(=O)CN1C(=O)N[C@@H](c2cccc(C(F)(F)F)c2)C(C(=O)OC)=C1C	inactive
CCOC(=O)CN1C(=O)N(CC)C(C)=C(C(=O)OC)[C@@H]1c1ccccc1	inactive
c1ccc(-c2nc(-c3cccc4ccccc34)c(Nc3ccc4ccccc4c3)o2)cc1	1510 nM (active)
COC(=O)C(C(=O)OC)[C@@H]1c2ccccc2[C@H]2C(=C[C@@H](C)[C@H]3C(=O)N(c4ccccc4)C(=O)[C@H]32)N1C(=O)OC	inactive
CCCCc1nc2c(c3c1C[C@H](C)OC3)CN(S(=O)(=O)c1ccc3c(c1)OCCN3C)CC2	inactive
COC(=O)CCC(=O)OC1(C)C(=O)C2=CN(CCCCO)C(c3ccc(OC)cc3)=CC2=C(Br)C1=O (stereo unspecified)	inactive
COC(=O)C1=C(C(=O)OC)[C@@H]2N(Cc3ccccc3)c3ccccc3[C@@]23C[C@@H](C(=O)OC)N(S(=O)(=O)c2ccc(C(F)(F)F)cc2)C3=N1	478 nM (active)
